Results on 33 compounds are retold here after PubChem BioAssay AID1347076 (National Center for Advancing Translational Sciences (NCATS), 2019).

In all, about 400,000 compounds went through this assay and about 13,000 (3.2%) were called active. Where a call stands in place of a potency, no number is given. Another 18% or so got no clear call; they are omitted. Calls come from the whole dose curve; as a rule, active = well fitted cell-killing curve with a large enough effect; inconclusive = small, poorly fitted or top-dose-only effect, or effect the other way; inactive = flat fitted curve, though single readings scatter. The full list was thinned out, with actives kept by preference.
Potency is the fitted concentration of half-maximal effect.

This assay is described as follows: qHTS assay for MDR1-selective chemotherapeutics: Primary screen using the drug-selected MDR subline cells KB-V1. Note: nearly all actives have a fitted effect of over 60% in size. To be noted: KB-V1 MDR cells viability, CellTiter-Glo, 72 h; series mostly up to 46.1 µM. Summed up: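 Cytotoxicity toward P-gp-expressing KB-V1 cells was determined as loss of CellTiter-Glo luminescence after 72 h at 37 degrees C. Compounds were tested in quantitative HTS format across a concentration range, with curves fitted to normalized data.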
In the case of `O=S1(=O)N=C(Oc2cccc(Br)c2)c2ccccc21`, the Potency result is “inactive”.

With `CCOc1ncccc1C(=O)Nc1ccc(S(=O)(=O)Nc2nc(C)cc(C)n2)cc1`, the Potency is 20.6 µM (active).

As for `O=C1NC[C@@H](CCCCN2CCN(CCc3ccc(O)cc3)C(=O)C2=O)N(CC2CCCCC2)C1=O`, the Potency result was “inactive”.

In the case of `COc1cccc(CNC(=O)CSc2c3c(nc4cc(Cl)ccc24)CCCC3)c1`, the Potency entry is “inactive”.

In the case of `CC(C)c1cc(C(N)=O)c(NC(=O)c2cccc(COc3ccc(Br)cc3)c2)s1`, the Potency is 20.6 µM (active).

For the compound `CC(C)Nc1ncnc2c1nnn2Cc1ccccc1`, the Potency result was “inactive”.

As to `COc1ccc(C(=O)/C=C/c2ccc(OC3CSC3)cc2)cc1`, the Potency result is “inactive”.

Turning to `O=c1ccc(S(=O)(=O)N2CCCC2)cn1Cc1nc(-c2ccccc2)no1`, the Potency result is “inactive”.

For `O=C(Cn1cc(C(F)(F)F)ccc1=O)N/N=C/c1ccc(Cl)cc1Cl`, the Potency entry was “inactive”.

On to `COc1cccc(Cn2cc(/C=N/NC(=O)c3cc(O)cc(O)c3)c3ccccc32)c1`, for which the Potency result is “inactive”.

Regarding `O=C(CN1CCCCCC1)Nc1ccc(S(=O)(=O)N2CCCCC2)cc1`, the Potency result was “inactive”.

Consider `Cc1ccc(NS(=O)(=O)c2cc3c(cc2Br)NC(=O)CO3)cc1C`, for which the Potency result is “inactive”.

Turning to `Cc1cc(C(=O)NNC(=S)NC(C)c2ccccc2)cs1` (stereo not drawn), the Potency is 14.6 µM (active).

In the case of `COc1ccc2c(c1)CCc1c(C(=O)Nc3c(C)n(C)n(-c4ccccc4)c3=O)noc1-2`, the Potency was 18.4 µM (active).

On to `Oc1c(C(c2ccccn2)N2CCOCC2)ccc2cccnc12` (stereo not drawn), for which the Potency entry was “inactive”.

For `CN(Cc1ccccc1)C(=O)[C@@H]1CCCN1C(=O)[C@@H]1CCCN1C(=O)c1c(F)cccc1F`, the Potency result was “inactive”.

For the compound `CCN(CC)C(=O)CN(c1cccc(OC)c1)S(=O)(=O)c1ccc(C)cc1`, the Potency entry is “inactive”.

As to `Cc1ccccc1-c1ccc(Nc2ccc(C(=O)N3CCOCC3)cc2)nn1`, the Potency is 14.6 µM (active).

`Cc1ccc2nc(N3CCN(C(=O)c4ccco4)CC3)sc2c1`: the Potency entry is “inactive”.

Turning to `O=C(CN1CCN(c2ccccn2)CC1)N1CCc2ccccc21`, the Potency result was “inactive”.

In the case of `N#C/C(=C\c1ccc(-c2cccc([N+](=O)[O-])c2)o1)C(=O)NCCN1CCOCC1`, the Potency entry was “inactive”.

For `C[C@@H]1CC2=C(C(=O)OC(C)(C)O2)[C@@H](C2CC2)O1`, the Potency entry was “inactive”.

In the case of `N#Cc1nc(NCc2ccc(Cl)c(Cl)c2)c2ncn(CCCO)c2n1`, the Potency entry was “inactive”.

As to `O=Nc1c(O)cc(O)c2ccccc12`, the Potency entry was “inactive”.

Regarding `CC(=O)C1=CCC(c2ccccc2)N(S(=O)(=O)c2ccc(C)cc2)C1` (stereo not drawn), the Potency entry was “inactive”.

Consider `COc1ccccc1CC(=O)Nc1ccc(F)cc1F`, for which the Potency entry is “inactive”.

For `COc1ccc(N2C(=O)CSC23C(=O)N(Cc2cccc(F)c2)c2ccccc23)cc1Cl` (stereo not drawn), the Potency was 16.4 µM (active).

On to `Cc1ccc2nc(/C(C#N)=C/c3ccc(-c4ccc(C(=O)OC(C)C)cc4)o3)[nH]c2c1`, for which the Potency result is “inactive”.

Turning to `O=S(=O)(Nc1ccc2nc(-c3cccc(Cl)c3)oc2c1)c1ccccc1`, the Potency result was “inactive”.

Take `O=C(COC(=O)c1cccc(Cl)c1Cl)NC1CCCCCC1`: the Potency entry was “inactive”.

On to `O=C(Cn1nc(C(F)(F)F)c2c1CCC2)NCc1ccc(F)cc1`, for which the Potency was 11.6 µM (active).

`O=C(CCN1CCCCC1)Nc1ccc(F)c(F)c1`: the Potency result was “inactive”.

Take `COc1ccc(-c2ccc(Nc3ccc(S(=O)(=O)N4CCCC4)cc3)nn2)cc1OC`: the Potency is 13 µM (active).
